Bioassay records from PubChem.
The entries come from a sample that favours hits as a whole.
FECH inh – blocks human mitochondrial ferrochelatase activity. P22830. purified FECH, Ni-mesoporphyrin absorbance 550 nm. calls only at 10 µM (by protocol). 3.3% of 20,000 active. AID 1671448;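 active means enzyme reaction rate more than 3 SD below the solvent-only control wells on the same plate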;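 further: lower slope than DMSO wells means FECH inhibition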
Target sequence (P22830 whole entry, looked up): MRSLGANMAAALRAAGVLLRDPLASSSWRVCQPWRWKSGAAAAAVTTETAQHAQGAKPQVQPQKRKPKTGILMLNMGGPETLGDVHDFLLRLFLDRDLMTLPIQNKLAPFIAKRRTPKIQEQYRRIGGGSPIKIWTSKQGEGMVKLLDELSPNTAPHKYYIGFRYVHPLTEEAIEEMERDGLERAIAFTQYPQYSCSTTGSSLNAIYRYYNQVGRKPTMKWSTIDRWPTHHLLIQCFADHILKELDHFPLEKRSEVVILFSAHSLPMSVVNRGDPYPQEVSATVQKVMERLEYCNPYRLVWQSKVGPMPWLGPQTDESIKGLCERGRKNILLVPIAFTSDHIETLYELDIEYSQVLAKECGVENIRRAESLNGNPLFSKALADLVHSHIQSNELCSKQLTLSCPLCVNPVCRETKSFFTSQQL
Of the large screens only hits and unclear results are named; the others gave an inactive call.

O=C(O)c1cc2n(n1)CCN(C(=O)c1ccc(Oc3ccccc3)o1)C2	none
Cc1cc(C)n2nc(CN(C(=O)C3CCCCC3)c3cccc(Cl)c3)nc2n1	none
O=C(CSc1nc(-c2cccc(Cl)c2)nc2cc(=O)[nH]n12)N1CCc2ccccc2C1	none
CCCc1cc(C(=O)N2CCC(c3ccccc3C(=O)O)C2)n[nH]1 (configuration not stated)	none
CC(CCc1ccccc1)NC(=O)CN1c2ccc(Br)cc2-c2ccccc2S1(=O)=O (configuration not stated)	none
Cc1ccc(C)c(CN2CCCN(CC(=O)NC3CCCC3)S2(=O)=O)c1	none
Cc1ccc(C(=O)Nc2cc(C)ccc2OCc2cc(=O)n3oc(C)cc3n2)cc1	none
CCOC(=O)c1ccc(S(=O)(=O)Nc2c(C)nc3nc(C)[nH]n3c2=O)cc1	none
CCOc1ccc(NC(=O)CN2CCCN(Cc3cccc(F)c3)S2(=O)=O)cc1	none
CC(=O)Nc1cccc(NC(=O)c2nc3ccccc3n(C)c2=O)c1	FECH inh active
COc1cccc(NC(=O)CN2CCN(Cc3ccc(F)cc3)S2(=O)=O)c1	none
Cc1cc(N(C)C)nc(Nc2ccc(NC(=O)c3cccc(Cl)c3)cc2)n1	none
Cc1cccc(C)c1NC(=O)CSCc1nc(-c2ccccc2)no1	none
O=C(NC1CCCCC1)c1nc[nH]c1C(=O)NC1CCCC1	none
Cc1ccccc1NCc1cc(=O)n2[nH]c(-c3ccccc3C)nc2n1	FECH inh active
COc1ccccc1CNC(=O)c1[nH]cnc1C(=O)NC1CCc2ccccc21 (configuration not stated)	FECH inh active
Cc1ccc(CNC(=O)C2(C)Cn3nc(C(=O)NCc4ccccc4)cc3C(=O)N2C)cc1 (configuration not stated)	none
Cc1cc(Nc2ccccc2)nc(N2CCN(S(=O)(=O)c3cccc(Cl)c3)CC2)n1	none
CCOc1ccc(-c2cc(C(=O)Nc3ccc(S(N)(=O)=O)cc3)no2)cc1	FECH inh active
COc1ccc(NC(=O)CN2CCN(Cc3ccccc3Cl)S2(=O)=O)cc1Cl	none
CCc1cccc(C)c1NC(=O)CSC1=NS(=O)(=O)c2ccccc2N1CC	FECH inh active
CCN1C(SCC(=O)Nc2ccc(Cl)cc2F)=NS(=O)(=O)c2ccccc21	FECH inh active
CCN1CCN(C(=O)CN2c3ccc(Br)cc3-c3ccccc3S2(=O)=O)CC1	none
CCC1=C(c2ccc(OC)cc2)S(=O)(=O)N(CC(=O)Nc2c(C)cccc2CC)C1=O	none
O=C(NCC1CCCCC1)c1nc[nH]c1C(=O)NCc1ccccc1	FECH inh active
CCn1c(CNS(=O)(=O)c2cc(C)cc(C)c2)nc2cccnc21	none
Cc1ccc(OCC(=O)Nc2cc(C)nn2-c2ncnc3c2cnn3-c2ccc(Cl)cc2)cc1	none
CCCn1nc(C)c(CNC2CCN(CC(C)C)CC2)c1C	none
CCCC(=O)Nc1ccc(Sc2c(CCC)c(C)nc3ncnn23)cc1	FECH inh active
O=C(NCCc1c[nH]c(=O)[nH]c1=O)c1scc2c1CCCC2	none
COc1ccccc1NC(=O)CN1CCCN(Cc2ccc(Cl)cc2)S1(=O)=O	none
CN1CC2(CCN(C(=O)c3ccc4c(c3)OCCO4)CC2)CC1C(=O)O (configuration not stated)	none
Cc1ccc(C)c(NC(=O)CCc2nc(-c3cc4ccc(C)cc4[nH]c3=O)no2)c1	none
COc1ccc(S(=O)(=O)N2CCN(Cc3nc4cccnc4n3-c3ccccc3)CC2)cc1OC	FECH inh active
CCc1ccc(-n2c(CN3CCN(S(=O)(=O)c4ccc(CC)cc4)CC3)nc3cccnc32)cc1	FECH inh active
CCCCC1CCC(C(=O)Nc2cc(C)nn2-c2ncnc3c2cnn3-c2ccc(C)cc2C)CC1 (configuration not stated)	none
CCc1nc2cccnc2n1C1CCN(S(=O)(=O)c2ccc3c(c2)CCCC3)CC1	none
CCN1C(SCC(=O)Nc2ccccc2C)=NS(=O)(=O)c2ccccc21	FECH inh active
CC(C)Cc1nnc2sc(CCc3cn4ccccc4n3)nn12	none
CC(=O)c1cccc(NC(=O)Cn2c(C(=O)OC(C)C)cc3ccsc32)c1	none
CCOc1ccccc1NC(=O)CN1CCCN(Cc2cccc(C)c2)S1(=O)=O	FECH inh active
Cc1ccc(NC(=O)CN2CCN(Cc3ccc(Cl)cc3)S2(=O)=O)cc1C	none
COc1ccc(N2C(=O)CCS2(=O)=O)cc1S(=O)(=O)N1CCN(c2ccccc2F)CC1	none
Cc1ccc(NC(=O)CN2c3ccc(Br)cc3-c3ccccc3S2(=O)=O)cc1	FECH inh active
Cc1ccc(NC(=O)CN2CCN(Cc3ccc(F)cc3Cl)S2(=O)=O)cc1C	none
CN(Cc1cc(C(C)(C)C)n[nH]1)Cc1cn[nH]c1-c1ccc(F)cc1	none
O=C(Nc1nc2n(n1)C(c1ccccc1)C=C(c1ccc(Cl)cc1)N2)c1cccs1 (configuration not stated)	none
CCCNC(=O)c1ccc(CN2C(=O)CCn3nc(-c4ccccc4)cc32)cc1	none
CCC(NC(=O)Cn1c(=O)cc(C)c2ccccc21)c1ccnn1C (configuration not stated)	none
Cc1ccc(N(Cc2nc3nc(C)cc(C)n3n2)C(=O)C2CCCCC2)cc1	none
COc1ccc(-c2cc(N3CCN(C(=O)Nc4ccccc4Br)CC3)ncn2)cc1	none
CCn1c(CNS(=O)(=O)c2ccc(F)c(Cl)c2)nc2cccnc21	none
CCN1C(SCC(=O)Nc2cccc(C(F)(F)F)c2)=NS(=O)(=O)c2ccccc21	FECH inh active
Cc1ccc(NC(=O)CN2c3ccc(Br)cc3-c3ccccc3S2(=O)=O)cc1C	FECH inh active
CC(C)CC(=O)Nc1nc2n(n1)C(c1ccccc1Cl)C=C(c1ccc(Cl)cc1)N2 (configuration not stated)	none
COc1ccccc1CNC(=O)c1nc[nH]c1C(=O)NCc1cccnc1	FECH inh active
Cc1ccc(NC(=O)CN2CCCN(Cc3ccccc3)S2(=O)=O)cc1	none
O=C(c1nc2ccccn2c1-c1nc2ccc(F)cc2[nH]1)N1CCOCC1	none
CN1CCN(c2nc(Nc3ccc(SC(F)F)cc3)c3cnn(-c4ccccc4)c3n2)CC1	none
Cc1ccc(C(=O)N(C)Cc2nccn2C)cc1NC(=O)C1CCCC1	none
COc1cc(CN2CCC(Cc3nncn3-c3ccccc3)CC2)ccc1O	none
CCc1ccc2c(c1)-c1ccccc1S(=O)(=O)N2CC(=O)Nc1ccccc1C(=O)N1CCCC1	none
CC(C)(C)CNC(=O)c1nc[nH]c1C(=O)NCc1ccccc1	none
COc1ccccc1OC1CN(C(=O)CCC2CCCN(C)C2)C1 (configuration not stated)	none
CCN(CC)C(=O)Cn1c(=O)n(Cc2ccc(C(=O)NC(C)C)cc2)c(=O)c2cc(OC)c(OC)cc21	none
c1ccc(-n2ccnc2-c2ccncc2)c(OCC2CCCO2)c1 (configuration not stated)	none
CC(=O)NCCc1cn(-c2ccc(-c3ncc(C)cn3)cc2)cn1	none
COC(=O)c1ccc(NC(=O)c2nc3ccccc3n(C)c2=O)cc1	none
CN1C(=O)c2cc(C(=O)NCc3ccccc3F)nn2CC1(C)C(=O)NCc1ccc(F)cc1 (configuration not stated)	none
Cc1ccc(N2CCCS2(=O)=O)cc1NC(=O)c1ccc(C(C)(C)C)cc1	none
Cc1cc(C)cc(NS(=O)(=O)c2cc(C(=O)N3CCCCC3)cs2)c1	none
CCC/C=C/c1ccc(-c2nn[nH]n2)cc1	none
